A short description of assay [1]: NS1 protein of Zika virus - qHTS assay to identify small molecule inhibitors in human HEK 293 cells (AID 1347053).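 Note: series mostly up to about 46 µM; plate controls were infected untreated cells for no effect and uninfected cells for full effect; nearly all actives have a fitted effect of over 55% in size.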 In outline:
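Read-out is a two-antibody TR-FRET for ZIKV NS1, normalized between uninfected cells and infected cells. Compound added 1 h before MR766 infection at MOI 0.5; human HEK 293 cells incubated 24 h, 37 C.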

Assay [2] in a line: qHTS of pediatric cancer cell lines to identify multiple opportunities for drug repurposing: Primary screen for TC32 cells (AID 1347089). Note: % is set by controls: 0 for no effect and ±100 for the full control effect; nearly all actives have a fitted effect of over 60% in size. Put shortly: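 A viability screen of TC32 cells was run over 48 h, with primary MIPE doses spanning 0.78 nM–46 µM and NPC doses 0.59 nM–46 µM. ATP luminescence (CellTiter-Glo) served as the read-out.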
The nature of assay [3]: qHTS of pediatric cancer cell lines to identify multiple opportunities for drug repurposing: Primary screen for DAOY cells (AID 1347090).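 Note: series mostly up to about 46 µM; plate controls were DMSO for no effect and bortezomib for full effect; nearly all actives have a fitted effect of over 55% in size.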 Put shortly: (§1)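 Eight- or eleven-point concentration series, 48 h treatment at 37 degrees C in growth media; readout CellTiter-Glo luminescence. Potency and efficacy were taken from the concentration-response curves.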
Assay [4] is described as follows: qHTS of pediatric cancer cell lines to identify multiple opportunities for drug repurposing: Primary screen for SJ-GBM2 cells (AID 1347091).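 Note: plate controls were DMSO neutral control for no effect and bortezomib for full effect.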 In outline: as §1
(qHTS replaces the single test concentration by a dilution series.)

The nature of assay [5]: qHTS of pediatric cancer cell lines to identify multiple opportunities for drug repurposing: Primary screen for A673 cells (AID 1347092). Note: % is set by controls: 0 for no effect and ±100 for the full control effect; nearly all actives have a fitted effect of over 45% in size. Put shortly: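 Titration-based qHTS on A673 cells: MIPE compounds spanned 11 points (0.78 nM to 46 µM final), NPC compounds 8 points (0.59 nM to 46 µM final). Viability after 48 h was measured by ATP luminescence.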
Assay [6] is described as follows: qHTS of pediatric cancer cell lines to identify multiple opportunities for drug repurposing: Primary screen for SK-N-MC cells (AID 1347093).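 Note: series mostly up to about 46 µM; plate controls were DMSO neutral control for no effect and bortezomib for full effect.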 Put shortly:
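Metabolically active cells were quantified by ATP-dependent luminescence (CellTiter-Glo, 15 min at room temperature) following 48 h treatment. Cells had been plated at 500-1,000 per well and settled for 5 h beforehand.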

Assay [7] is described as follows: qHTS of pediatric cancer cell lines to identify multiple opportunities for drug repurposing: Primary screen for BT-37 cells (AID 1347094).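 Note: series mostly up to about 57 µM; plate controls were DMSO for no effect and bortezomib for full effect.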 Put shortly: (§2)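 Quantitative HTS format: each compound titrated (MIPE 11 points from 0.78 nM, NPC 8 points from 0.59 nM) onto cells plated 5 hours earlier. After 48 h at 37 degrees C, CellTiter-Glo luminescence was recorded.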

Assay [8] can be described thus: qHTS of pediatric cancer cell lines to identify multiple opportunities for drug repurposing: Primary screen for NB-EBc1 cells (AID 1347095).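 Note: plate controls were DMSO neutral control for no effect and bortezomib for full effect.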 In outline:
as §2

Assay [9] can be described thus: qHTS of pediatric cancer cell lines to identify multiple opportunities for drug repurposing: Primary screen for U-2 OS cells (AID 1347096).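 Note: plate controls were DMSO wells for no effect and bortezomib positive control wells for full effect; nearly all actives have a fitted effect of over 50% in size.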 In outline: (§3)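 Cells (500-1,000/well) in growth media were settled 5 h at 37 degrees C, then given compounds for 48 h. Viability was read as CellTiter-Glo luminescence. Primary runs used MIPE at 11 points (0.78 nM-46 µM) and NPC at 8 points (0.59 nM-46 µM); follow-ups used 11 points.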

Assay [10] in a line: qHTS of pediatric cancer cell lines to identify multiple opportunities for drug repurposing: Primary screen for Saos-2 cells (AID 1347097). Note: % is set by controls: 0 for no effect and ±100 for the full control effect; nearly all actives have a fitted effect of over 40% in size. In outline:
as §2

Assay [11] can be described thus: qHTS of pediatric cancer cell lines to identify multiple opportunities for drug repurposing: Primary screen for SK-N-SH cells (AID 1347098).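 Note: DMSO served as neutral control and bortezomib at 2.3 µM as positive control; % is set by controls: 0 for no effect and ±100 for the full control effect; nearly all actives have a fitted effect of over 65% in size.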 Put shortly: (§4)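 Cells (500-1,000/well) rested 5 h, then received compounds for 48 h; metabolically active cells were measured by CellTiter-Glo luminescence. Final concentrations spanned up to 46 µM (MIPE, 11-point) or 0.59 nM-46 µM (NPC, 8-point) in primary screens, 11-point in follow-ups.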

Assay [12] is described as follows: qHTS of pediatric cancer cell lines to identify multiple opportunities for drug repurposing: Primary screen for NB1643 cells (AID 1347099).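 Note: plate controls were DMSO neutral control for no effect and bortezomib positive control for full effect; nearly all actives have a fitted effect of over 50% in size.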 In outline: as §2
Assay [13] is described as follows: qHTS of pediatric cancer cell lines to identify multiple opportunities for drug repurposing: Primary screen for BT-12 cells (AID 1347101).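 Note: plate controls were DMSO for no effect and bortezomib positive control for full effect; nearly all actives have a fitted effect of over 25% in size.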 In outline: as §4
Assay [14] in a line: qHTS of pediatric cancer cell lines to identify multiple opportunities for drug repurposing: Primary screen for Rh18 cells (AID 1347102). Note: % is set by controls: 0 for no effect and ±100 for the full control effect; nearly all actives have a fitted effect of over 65% in size. In outline:
as §3

A short description of assay [15]: qHTS of pediatric cancer cell lines to identify multiple opportunities for drug repurposing: Primary screen for OHS-50 cells (AID 1347103).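 For activity change, negative = cytotoxic: plate controls were DMSO neutral control for no effect and bortezomib positive control for full effect.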 Note: nearly all actives have a fitted effect of over 40% in size. Note: potency is the fitted concentration of half-maximal effect. Put shortly:
as §4

The nature of assay [16]: qHTS of pediatric cancer cell lines to identify multiple opportunities for drug repurposing: Primary screen for LAN-5 cells (AID 1347100).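 Note: plate controls were DMSO neutral control for no effect and bortezomib positive control for full effect.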 Put shortly: as §3

Inconclusive results are not listed. A number with no mark means an inactive call. The source made the active and inactive calls. Calls come from the whole dose curve; as a rule, active = well fitted curve in the direction sought with a large enough effect; inconclusive = small, poorly fitted or top-dose-only effect, or another doubt; inactive = no such curve, though single readings can be large; an effect the other way counts as inactive or inconclusive. *1 amine or outer side, *2 acyl side, *3 side chain or, on linkers, in order; H or OH if unused. Where a SMILES comes first, the peptide text is derived from it. Bridges are numbered along the chain shown (N, C = ends). [ ]: non-standard residue; d: D form. The star is where a group is joined. ξ: configuration not given here. X10 = NC1=NCCC(C(N[*:1])C(=O)[*:2])N1; ΔAla(3-NHCONH2) = NC(=O)NC=C(N)C(=O)O; ξβ3hOrn = NCCCC(N)CC(=O)*; Dap = NC[CH](N)C(=O)O

Experimental findings from PubChem BioAssay (NCATS) are described below.

In the case of `C[C@H]1C[C@@H]2[C@H]([C@@H](O)C[C@@]3(C)[C@H]2CC[C@]3(O)C(=O)CO)[C@@]2(C)C=CC(=O)C=C12`, the Potency result in [1], in assay [2], in [3], in assay [4], in assay [5] and in assay [6] was “inactive” throughout. The Potency result in assay [7], in assay [8], in assay [9], in assay [10], in assay [11] and in [12] was “inactive” in each case. The Potency result in assay [13], in assay [14] and in assay [15] was “inactive” throughout.
With `CCC(C(=O)NC(=O)NC(C)=O)c1ccccc1` (stereo not drawn), the Potency entry in assay [1], in [2], in [3], in assay [4], in assay [5] and in assay [6] was “inactive” each time. The Potency entry in assay [7], in [8], in [9], in assay [10], in assay [11] and in [12] was “inactive” in each case. For the same molecule, the Potency result in assay [16], in [13] and in assay [15] was “inactive” throughout.
With `Cc1cc(CCCOc2c(C)cc(-c3noc(C(F)(F)F)n3)cc2C)on1`, the Potency result in assay [1], in [2], in assay [3], in assay [4], in assay [5] and in [6] was “inactive” in each case. Also, the Potency result in [7], in assay [8], in [9], in assay [10], in assay [11] and in assay [12] was “inactive” each time. Further, the Potency result in assay [16] and in [14] was “inactive” throughout. Also, the Potency in assay [15] is 19.5 µM (active).
For the molecule `CCOc1c(N2CCOCC2)cnn(C)c1=O`, the Potency entry in assay [1], in assay [2], in [3], in [4], in assay [5] and in assay [6] was “inactive” each time. Also, the Potency entry in assay [7], in assay [8], in assay [10], in [11], in assay [12] and in [16] was “inactive” throughout. Also, the Potency result in [13] and in assay [15] was “inactive” throughout.
Regarding `NCCCC(N)CC(=O)NCC1NC(=O)C(CO)NC(=O)C(N)CNC(=O)C(C2CCN=C(N)N2)NC(=O)C(=CNC(N)=O)NC1=O` (stereo not drawn) (H-[Dap]S[Dap](ξβ3hOrn)[ΔAla(3-NHCONH2)][X10]; lactam 1-C; configuration not given here), in [1], the activity change, negative = inhibition was 1.27% [at 0.593 µM]. For the same molecule, the activity change, negative = cytotoxic in assay [2] was 5.9% [at 0.594 µM]; in assay [3], 6.38% [at 0.597 µM]; in assay [4] it was 34.8% [at 0.597 µM]; in assay [5], -4.68% [at 0.597 µM]; in assay [6], -13.5% [at 0.597 µM]; in assay [7] it was 18% [at 0.745 µM]. The activity change, negative = cytotoxic is 29.4% [at 0.597 µM] in [8]; 13.6% [at 0.597 µM] in assay [9]; -4.49% [at 0.741 µM] in assay [11]; 13.7% [at 0.597 µM] in [12]; 6.67% [at 0.597 µM] in assay [16]; 5.9% [at 0.745 µM] in assay [13]. Further, the activity change, negative = cytotoxic was 6.67% [at 0.597 µM] in assay [14] and 13.9% [at 0.73 µM] in [15].
With `O=c1[nH]c(=O)n([C@H]2O[C@H](CO)[C@@H](O)[C@@H]2O)cc1/C=C\Br`, the Potency result in [1], in assay [2], in assay [3], in assay [4], in [5] and in assay [6] was “inactive” in each case. The Potency entry in assay [7], in [8], in assay [9], in assay [11], in assay [12] and in assay [16] was “inactive” each time. Besides, the Potency entry in assay [13], in [14] and in [15] was “inactive” throughout.
Regarding `CNC[C@H](O)[C@@H](O)[C@H](O)[C@H](O)CO`, the Potency entry in assay [1], in assay [2], in assay [3], in assay [4], in [5] and in assay [6] was “inactive” each time. Besides, the Potency result in assay [7], in assay [8], in [10], in assay [11], in assay [12] and in assay [16] was “inactive” in each case. For the same molecule, the Potency result in [13] and in [15] was “inactive” in each case.
As to `COc1cc(C(=O)NC2CCCNC2)cc(OC)c1OC` (stereo not drawn), the Potency entry in [1], in assay [2], in assay [3], in assay [4], in [5] and in assay [6] was “inactive” in each case. The Potency result in assay [7], in [8], in assay [9], in [11], in [12] and in assay [16] was “inactive” each time. Besides, the Potency entry in assay [13], in assay [14] and in assay [15] was “inactive” throughout.
For `COC(=O)CCCCC(CCSS/C(CCO)=C(\C)N(C=O)Cc1cnc(C)nc1N)SC(C)=O` (stereo not drawn), the Potency entry in assay [1], in assay [2], in assay [3], in assay [4], in assay [5] and in assay [6] was “inactive” in each case. In addition, the Potency result in [7], in assay [8], in [9], in assay [11], in assay [12] and in [16] was “inactive” throughout. Besides, the Potency entry in assay [13], in assay [14] and in assay [15] was “inactive” in each case.
